# Compound activity deposited in PubChem by several laboratories.
# MazEF act: activators of E. coli MazEF toxin-antitoxin RNase, primary screen, biochemical, fluorescence, uHTS; FAM/BHQ RNA-DNA oligo cleavage fluorescence, 5 h; AID 504720, 2011; Endoribonuclease toxin MazF (Escherichia coli (strain K12)), P0AE70; 0.32% of 350,000 active; activation, % at 20 µM; in the data active = activation above about 50%
# BoNT F protease: BoNT/F light chain protease inhibitors, primary screen, biochemical, flow cytometry, MLPCN library; Multiplex microsphere protease cleavage assay; inhibition, % at 10 µM; Botulinum neurotoxin type F light chain protease (Clostridium botulinum); AID 588497, 2011; 0.22% of 360,000 active; in the data active = inhibition above about 35%, passing the limit was not always enough; inconclusive = no clear call, values can overlap the other calls; also: plate controls were buffer without enzyme for full effect and enzyme alone for no effect
# Anthrax LF inh2: Bacillus anthracis LF protease inhibitors, primary screen, biochemical, multiplex microsphere, MLPCN library; Lethal factor (Bacillus anthracis), P15917; multiplex microsphere protease cleavage assay; inhibition, % at 10 µM; 0.12% of 360,000 active; AID 588501, 2011; also: plate controls were buffer without enzyme for full effect and enzyme alone for no effect
# Target sequence (P15917 whole entry, looked up): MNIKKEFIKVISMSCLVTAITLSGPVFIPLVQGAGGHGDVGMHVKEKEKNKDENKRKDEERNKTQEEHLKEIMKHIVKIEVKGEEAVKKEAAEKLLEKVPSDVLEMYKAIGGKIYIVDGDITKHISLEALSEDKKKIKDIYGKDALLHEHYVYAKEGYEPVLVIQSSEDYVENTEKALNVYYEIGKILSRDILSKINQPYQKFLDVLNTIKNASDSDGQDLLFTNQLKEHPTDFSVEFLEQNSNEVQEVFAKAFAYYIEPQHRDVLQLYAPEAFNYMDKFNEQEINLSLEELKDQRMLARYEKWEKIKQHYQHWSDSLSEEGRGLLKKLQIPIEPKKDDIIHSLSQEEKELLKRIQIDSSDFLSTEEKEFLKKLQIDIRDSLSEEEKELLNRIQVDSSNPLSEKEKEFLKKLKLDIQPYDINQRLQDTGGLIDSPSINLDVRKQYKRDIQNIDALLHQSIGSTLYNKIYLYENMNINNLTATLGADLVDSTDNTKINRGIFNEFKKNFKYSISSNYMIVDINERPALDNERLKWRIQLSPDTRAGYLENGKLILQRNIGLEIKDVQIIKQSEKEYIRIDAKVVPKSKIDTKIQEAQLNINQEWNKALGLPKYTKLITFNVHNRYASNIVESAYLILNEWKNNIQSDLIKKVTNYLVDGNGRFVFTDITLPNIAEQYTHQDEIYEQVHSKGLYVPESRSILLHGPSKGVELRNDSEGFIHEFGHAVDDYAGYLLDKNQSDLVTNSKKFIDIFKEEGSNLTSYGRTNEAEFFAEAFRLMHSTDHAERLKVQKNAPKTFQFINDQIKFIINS
# Autofluor counter: counter-screen for toxin protease inhibitors: compound fluorescence; fluorescence intensity (concentration not given with the values); 3.1% of 360,000 active; compound autofluorescence counterscreen, microsphere flow cytometry; active compounds read high; in the data active = fluorescence intensity above about 16000; inconclusive = no clear call, values can overlap the other calls
# BoNT A protease: BoNT/A light chain protease inhibitors, primary screen, biochemical, flow cytometry, MLPCN library. Botulinum neurotoxin type A light chain protease (Clostridium botulinum A str. ATCC 3502). multiplex microsphere protease substrate cleavage. inhibition, % at 10 µM. 0.17% of 360,000 active. AID 588499, 2011; also: plate controls were buffer without enzyme for full effect and enzyme alone for no effect
# Active calls of the source: *; ? = inconclusive; nt = not tested or not shown; ! = repeats disagree. In the library only some 3.7% were active in any assay of this set; here they are far more common. Rule as the data show it, unless noted: active = inhibition above about 30%; inconclusive = no clear call, values can overlap the other calls; inactive = below that.
SMILES,MazEF act,BoNT F protease,Anthrax LF inh2,Autofluor counter,BoNT A protease
Cc1cc(Nc2ccccc2C(=O)O)nc2nc3ccccc3c(=O)n12,6,-4,-15,16916*,-1
O=C(Cc1ccccc1)Nc1ccc(N2CCN(Cc3ccccc3F)CC2)cc1,5,6,-12,17943*,?
COc1cc(=O)[nH]c(SCc2c(F)c(F)c(F)c(F)c2F)n1,-1,3,2,18910*,2
CN(C)CC1CCC/C(=C/c2ccc(Cl)cc2)C1=O (centres undefined),5,-34,-6,3282,-2
CCOC(=O)/C(C#N)=C1\Nc2ccccc2N=C1N(CC(C)C)CC(C)C,-47,30,27,9201,38*
CN(C)c1ccc(/C=N/NC(=O)c2ccccc2O)o1,11,-8,0,1988,0
C[C@H](NC(=O)c1ccco1)C(=O)NNC(=O)COc1cccc(C(F)(F)F)c1,-11,-4,2,6556,-5
O=C(Nc1cc(F)cc(F)c1)c1ccc(NCCc2ccccc2)c([N+](=O)[O-])c1,552*,5,1,10118,-1
O=C(COC(=O)c1cn(-c2ccccc2)nc1-c1ccccc1)c1cccc([N+](=O)[O-])c1,6,-5,-5,16553*,-1
CCC1(C2=CCCCC2)C(=O)NC(=S)N=C1N (centres undefined),5,-2,-6,3885,0
NC(=O)c1cc(N2C(=O)C3CC=CCC3C2=O)ccc1N1CCCCC1 (centres undefined),-7,-1,3,23233*,1
CCOC(=O)C(C)Sc1nnc2n1C(C)(C)Cc1ccccc1-2 (centres undefined),-6,-9,-4,24062*,?
COc1cccc(OC)c1C(=O)N1CCN(S(=O)(=O)c2ccccc2)CC1,8,0,-4,5023,0
COCCNC(=O)C[C@@H]1C[C@H]2c3cc(NC(=O)Nc4ccc(F)cc4)ccc3O[C@H]2[C@H](CO)O1,5,-4,-11,2889,0
O=C(NC1CCCC1)C1c2ccccc2OCC(=O)N1C1CC1 (centres undefined),nt,2,-6,5844,0
CCOC(=O)c1c(C)[nH]c(C(=O)CSc2ccc(Cl)cc2)c1C,-1,-1,-24,16362*,?
Cc1cccc(OCCC(=O)NCC(c2ccco2)N2CCCCC2)c1 (centres undefined),-5,-1,-1,20481*,?
Cc1cccc(N2CCN(C(=O)c3cn(C)c(=O)c4c3c3ccccc3n4C)CC2)c1C,-9,0,-3,23203*,0
COc1ccccc1N1CCN(CC(=O)Nc2nc(C)c(C(=O)N(C)C)s2)CC1,4,?,1,3031,1
Cc1cc(C)c2c(=O)n3c(nc2c1)C(Cc1ccc(O)cc1)NC(=O)c1cc2ccccc2cc1-3 (centres undefined),-35,0,2,3469,0
S=c1[nH]nc(C2CCCCC2)n1/N=C/c1ccc(Br)s1,-5,39*,-19,10813,?
CCCCNC(=S)NNC(=O)c1sccc1C,-19,-1,-2,16469*,0
CCOC(=O)Cn1c(=O)oc2cc(S(=O)(=O)NCCC(C)C)ccc21,3,8,-2,4181,-1
CCc1nc2ccc(C(=O)Nc3cccc(OCC(=O)N(C)C)c3)cn2c1N(C)Cc1ccc(N(C)C)cc1,nt,-5,-6,3471,0
COc1ccc(S(=O)(=O)N2CCCCC2)cc1NC(=O)Cc1ccsc1,1,-10,-7,3670,-1
SMILES,MazEF act,BoNT F protease,Anthrax LF inh2,Autofluor counter,BoNT A protease
Cc1ccc(NC(=O)c2ccc(-c3nn(C)c(=O)c4ccccc34)cc2)cc1,6,-1,-8,9116,0
COc1ccc(NC(=O)CSc2nc(O)c(Cc3ccccc3)c(=O)[nH]2)cc1,6,1,-1,23050*,?
COc1ccc(CCNC(=O)C2CCN(Cc3nc(-c4ccccc4F)oc3C)CC2)cc1OC,5,6,3,15722,3
CSc1ccccc1C(=O)NCc1ccc(S(N)(=O)=O)cc1,1,-10,1,2602,0
CC12CC(O)C3C(CCC4=CC(=O)CCC43C)C1CCC2=CCO (centres undefined),1,-4,-6,3232,0
CSCc1ccc(C(=O)OCc2nc3ccccc3s2)o1,-11,-2,-2,4007,0
CCc1cc(C(=O)OC)c(NC(=O)CC2Nc3cc(C)c(C)cc3NC2=O)s1 (centres undefined),153*,2,-2,9492,1
Cc1cc2c(c(Sc3ccccc3)n1)C(=O)OC2,7,-2,-4,24407*,-2
NC(=O)c1c(NC(=O)C2COc3ccccc3O2)sc2c1CCN(Cc1ccccc1)C2 (centres undefined),258*,-2,-3,4073,0
CCCCn1nnnc1C(c1cc2ccccc2o1)N1CCN(c2cc(C)nc3ccccc23)CC1 (centres undefined),nt,0,-1,6079,1
Cc1ccc(S(=O)(=O)N2CCN(S(=O)(=O)N3CCOCC3)CC2)cc1C,4,4,-3,16305*,0
O=C(NCCc1ccccc1)c1noc2c1CCCCC2,4,0,0,19823*,3
Cc1cc(C(=O)CSCCCn2c(=O)[nH]c3ccccc32)c(C)n1C,7,-5,-7,2276,0
Cc1ccc(/C=N/NC(=S)NCCc2ccccc2)s1,3,-6,-3,4496,-1
COc1cccc2cc(/C(=N/O)c3ccc(Br)cc3)oc12,12,-2,-1,3510,0
CCCn1c2ccccc2c2nnc(SCC(=O)OCC)nc21,0,-8,0,2128,0
CCc1nnc(NC(=O)CN2C(=O)/C(=C/c3cc(OC)c(OC)c(OC)c3)SC2=S)s1,-13,-26,4,2483,2
Cn1c2ccccc2c2nnc(SC3CCOC3=O)nc21 (centres undefined),7,0,0,23365*,0
O=C(CN1CCCC1)N1c2ccccc2C=Cc2ccccc21,-1,-2,0,4202,0
CCC(CC)CN1CCN=C1Nc1ccccc1,5,-5,-10,3021,-1
O=C1CC(N(C(=O)c2ccco2)c2ccc(F)cc2)C(=O)N1c1ccc(F)cc1 (centres undefined),1,11,1,19184*,?
CS(=O)(=O)N1CCN(C(=O)c2ccccc2)C1,7,0,-2,16660*,0
O=C(COc1ccc(F)cc1)Nc1ccc(-n2cnnn2)cc1,-1,1,1,20385*,?
O=C(NC1CCCC1)c1cnn2c(C(F)(F)F)cc(-c3ccc4c(c3)OCO4)nc12,76*,7,2,9056,2
Cc1ccccc1NC(=O)c1ccccc1O,-10,0,-1,22757*,0
